The campaign covered roughly 220,000 compounds. About 2,000 (0.91%) were called active. Inconclusive results (about 2%) are left out. Only a sample is shown. Entries with a potency or affinity are not part of this list. Unmarked numbers belong to inactive results. Rule as the data show it: inconclusive = inhibition above about 80% without an active follow-up result; inactive = below that; test concentration not stated here.
Experiment: M. tuberculosis H37Rv growth inhibitors, H37Rv strain (AID 1626);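 also: bacteria incubated seven days before Alamar blue readout; 0% = bacteria only wells and 100% = bacteria with antibiotic wells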
Details: hits give high values, concentration not given here

SMILES	inhibition
Cc1cc(C)cc(NC(=O)NCc2c(-c3ccccc3)noc2C)c1	1.42%
CCOc1ccc(NC(=O)c2ccccc2O)cc1	6.33%
CCOc1ccc(NC(=O)C(CC)NC(=O)c2ccccc2CO)cc1 (stereo not given)	3.2%
CN(C)/C=N/c1cc(=O)n(Cc2ccccc2)c(=O)n1C	-11.1%
O=c1oc2ccccc2cc1-c1nc2ccccc2o1	8.96%
O=c1oc2ccc3ccccc3c2cc1-c1nnc(-c2ccccc2)o1	77.2%
COc1ccc2oc(=O)c(-c3nc4ccccc4o3)cc2c1	2.35%
COc1ccc(-c2nnc(-c3cc4c(ccc5ccccc54)oc3=O)o2)cc1	-4.32%
C=CCn1c(-c2ccccc2)nc2nc3ccccc3nc21	5.61%
CNC(=O)CSc1nnc(-c2ccncc2)n1Cc1ccccc1	-4.15%
CCOC(=O)CSC1=N/C(=C\c2cc(OC)c(OC)c(OC)c2)C(=O)N1C	0.23%
CCC1Oc2ccc(C)cc2N(Cc2cccc(C)c2)C1=O (stereo not given)	17.5%
CN(Cc1ncc[nH]1)C(=O)c1cc(COc2c(F)cccc2F)on1	0.91%
CC1CN(C(=O)/C=C/c2ccc([N+](=O)[O-])s2)CC(C)O1 (stereo not given)	6.46%
O=C(/C=C/c1ccccc1[N+](=O)[O-])N1CCCCC1	3.44%
O=C(/C=C/c1cccs1)N1CCCCC1	12.9%
Cc1ccc(/C=C/C(=O)N2CC(C)CC(C)C2)o1 (stereo not given)	15.8%
CCc1nc2ccccc2n1Cc1ccc(F)cc1	3.76%
CCOC(=O)N1CCC(NC(=O)Cn2cc3c(n2)CCCC3)CC1	-5.16%
Cc1ccccc1C(C(=O)NC1CCCCC1)N(C(=O)CNC(=O)c1ccco1)c1cccnc1 (stereo not given)	2.42%
NC1=NCC(O)=C1c1nc2ccccc2[nH]1	4.96%
COc1ccc(C(=O)/C=C/c2cn(CC(O)CN3CCN(C)CC3)c3ccccc23)cc1OC (stereo not given)	-1.8%
Cc1ccc(C(=O)/C=C/c2cn(CC(O)CN3CCOCC3)c3ccccc23)cc1 (stereo not given)	78.3%
COc1ccc(C(=O)/C=C/c2cn(CC(O)CN3CCOCC3)c3ccccc23)cc1 (stereo not given)	15.2%
CCCCN(C)CC(O)Cn1cc(/C=C/C(=O)c2cccs2)c2ccccc21 (stereo not given)	32.9%

SMILES	inhibition
O=Cc1cn(CC(O)CN2CCCCC2)c2ccccc12 (stereo not given)	-4.08%
O=C(/C=C/c1cn(CC(O)CN2CCOCC2)c2ccccc12)c1cccs1 (stereo not given)	4.21%
C=CCNC(=O)c1ccc(-c2ccc([N+](=O)[O-])cc2)o1	2.72%
COc1cccc(/C=C2\SC(=S)N(NC(=O)c3ccncc3)C2=O)c1	-9.97%
O=C(NCc1csc(-c2cccs2)n1)Nc1ccc(F)cc1F	-1.75%
OCCNCC(O)Cn1c2ccccc2c2ccccc21 (stereo not given)	3.13%
Cc1cc(C)n(CC(O)Cn2c3ccc(Cl)cc3c3cc(Cl)ccc32)c(=O)n1 (stereo not given)	3.67%
OCCn1c(-c2ccccc2)csc1=Nc1ccccc1	3.23%
CCOc1ccc(N=c2scc(-c3ccc(OC)cc3)n2CCO)cc1	27.6%
Cc1cc(C)cc(C(=O)NCCCc2ccccc2)c1	-1.21%
CCN(CC)C(=O)C1CCCN(Cc2sccc2C)C1 (stereo not given)	-5.07%
Cc1nc(N)nc(COc2ccccc2)n1	-5.7%
CCc1nc(N2CCCCC2)c2oc3ccccc3c2n1	22.4%
CCc1nc(N2CCC(C)CC2)c2oc3ccccc3c2n1	21.7%
O=C(NCCCn1ccnc1)C(=O)NCC(c1cccnc1)N1CCN(c2ccccc2)CC1 (stereo not given)	0.94%
COC(=O)/C(=N/Nc1ccccc1)N1CCCc2ccccc21	38.7%
ClC(=C\c1ccccc1)/C=N/N1CCN(c2ccccn2)CC1	-1.5%
CC(=O)Nc1ccc(NC(=O)CSc2ccc([N+](=O)[O-])cn2)cc1	-4.39%
O=C(CSc1ccccn1)Nc1ccc2c(c1)OCCO2	-16.3%
CCSc1nnc(NC(=O)c2cnccn2)s1	2.03%
O=C(Nc1nnc(C2CC2)s1)c1ccncc1	-4.03%
CSc1ncccc1C(=O)Nc1nnc(C2CC2)s1	0.73%
CCSc1nnc(NC(=O)c2cccnc2Cl)s1	-8.72%
O=C(Nc1nnc(SCc2ccc(F)cc2)s1)c1cccnc1Cl	7.86%
CC(=O)Nc1nnc(SCc2ccc(F)cc2)s1	1.23%

SMILES	inhibition
O=C(Nc1nnc(SCc2c(Cl)cccc2Cl)s1)c1ccc2ncsc2c1	29.9%
Cc1cnc(C(=O)Nc2nnc(C)s2)cn1	-5.75%
COc1ccc(N2CCN(C(=O)C(C)(C)Oc3ccc(Cl)cc3)CC2)cc1	10.8%
CCCCn1c(/C=C/c2ccco2)nc2ccccc21	-4.08%
CN(CCC(=O)Nc1ccc2c(c1)OCO2)Cc1ccccc1	-7.11%
Cc1cccc(S(=O)(=O)NNC(=O)Cc2cccn2C)c1	3.18%
COc1ccccc1NC(=O)COc1ccc(Br)cc1CNCCCN1CCOCC1	-1.49%
Oc1ccccc1/C=N/[n+]1ccccc1	-3.35%
CCc1cc(=O)oc2cc(OCC(=O)O)c(Cl)cc12	-5.56%
CCC(=O)Nc1nnc(SCc2ccc(F)cc2)s1	7.4%
O=C(Nc1nnc(SCc2ccc(F)cc2)s1)c1ccco1	-8.91%
CCCCNC(=O)Nc1ccccc1C(=O)Nc1ccc(OC)cc1	-1.66%
CCc1cccc(NC(=O)C(NC(=O)C2CCCCC2)C(C)C)c1 (stereo not given)	-6.21%
COc1ccc(C)cc1S(=O)(=O)N1c2ccccc2CC1C (stereo not given)	2.45%
CCOC(=O)c1cnc(-n2nc(C)cc2C)nc1N1CCOCC1	-9.47%
CCOC(=O)c1cnc(-n2nc(C)cc2C)nc1NNc1nc(C)cc(C)n1	71.3%
CCOC(=O)c1cnc(-n2nc(C)cc2C)nc1Nc1ccc(O)cc1	0.145%
CCOC(=O)c1cnc(-n2nc(C)cc2C)nc1N(C)C	4.9%
CCOC(=O)c1cnc(-n2nc(C)cc2C)nc1Oc1ccc(C(=O)OC)cc1	8.41%
CCOC(=O)c1cnc(-n2nc(C)cc2C)nc1NC	19.4%
CCOC(=O)c1cnc(-n2nc(C)cc2C)nc1Oc1ccc(C#N)cc1	-2.96%
CCOC(=O)c1cnc(-n2nc(C)cc2C)nc1Nc1cccc(C(=O)O)c1	7.26%
O=C(O)c1cccnc1Br	1.4%
Cc1ccc(/C=N/OC(=O)c2nn(C)cc2Cl)cc1	11.9%
CCC1CSC(Nc2ccc(C(=O)/C=C/c3ccc(OC)c(OC)c3)cc2)=N1 (stereo not given)	44.8%

SMILES	inhibition
CCCc1cc(=O)[nH]c(SCc2ccc(F)cc2)n1	-1.85%
COc1cccc(NC(=O)N2CCCc3ccccc32)c1	15%
COc1cccc2sc(N(CCCN(C)C)C(=O)c3sc4ccccc4c3Cl)nc12	1.6%
COc1cccc2sc(N(CCCN(C)C)C(=O)COc3ccc(Cl)cc3)nc12	-2.48%
Cc1cccc(C(=O)Nc2ccccc2C(=O)OCC(=O)Nc2ccc(C#N)cc2)c1	45%
CCNC(=O)COC(=O)CNC(=O)c1cc(Cl)cc([N+](=O)[O-])c1	-10%
CN(C)C(=O)Oc1ccc(Cl)c2cccnc12	-4.68%
O=C(Oc1ccc(Cl)c2cccnc12)N1CCCCC1	4.79%
CCCC(=O)Nc1ccc(NC(=O)c2ccccc2Cl)nc1	7.45%
O=C(N/N=C/C=C\c1ccc([N+](=O)[O-])cc1)c1cccnc1	-15.7%
Cc1ccc(S(=O)(=O)Oc2ccc3c(c2)O/C(=C\c2cccnc2)C3=O)cc1	-0.74%
CS(=O)(=O)Oc1ccc2c(c1)O/C(=C\c1cccnc1)C2=O	-6.08%
O=C1/C(=C/c2ccncc2)Oc2cc(OS(=O)(=O)c3ccccc3)ccc21	21.6%
O=C1/C(=C/c2cccnc2)Oc2cc(OS(=O)(=O)c3ccc(Cl)cc3)ccc21	13.6%
Cc1ccc2[nH]cc(C(=O)CN3CCOCC3)c2c1	-4.26%
COc1ccc(C2C3=C(CCCC3=O)Nc3n[nH]c(C)c32)cc1OC (stereo not given)	-5.11%
CCOC(=O)CSc1nnc(CNc2cccc(Cl)c2)n1-c1ccccc1	5.48%
N#Cc1nc(-c2ccc(OCc3ccc(Cl)cc3)cc2)oc1NCCCn1ccnc1	-1.04%
N#Cc1nc(-c2ccc(OCc3ccccc3)cc2)oc1NCCCn1ccnc1	4.85%
Cc1cccc(C)c1Nc1nnc(SCc2cn3cccc(C)c3n2)s1	-7.42%
COc1ccc(-c2cc(=Nc3ccc(C)cc3)c3ccccc3o2)cc1	12.8%
COc1ccc(-c2cc(=Nc3ccccc3)c3cc(C)ccc3o2)cc1	17.7%
O=C(CNC(=O)c1ccco1)Nc1ccc(S(=O)(=O)N2CCCC2)cc1	-5.82%
CN(C)CCCN(C(=O)CCc1ccccc1)c1nc2ccc(F)cc2s1	7.03%
Cc1ccc2nc(N(CCCN(C)C)C(=O)CCc3ccccc3)sc2c1	9.45%

Reference: PubChem BioAssay AID1626 (SRMLSC, 2009)
